Assay outcomes (PubChem)
ELG1 repair inh = qHTS screen for small molecules that inhibit ELG1-dependent DNA repair in human embryonic kidney (HEK293T) cells expressing luciferase-tagged ELG1; HEK293T ELG1-luciferase reporter, luminescence, 16 h; DNA damage induced by 5-fluorouridine; Potency, µM (highest dose often 46.1 µM), inactives show at the highest dose activity change, negative = inhibition, actives largely listed as inhibitors; hit rate 2.3% among 330,000; further: potency means the concentration at half of the fitted maximal effect; nearly all actives have a fitted effect of over 55% in size
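5-Fluorouridine DNA damage + compound/DMSO, 2,000 cells/well, 16 h, 37 °C/5% CO2. ONE-Glo, 30 min RT, luminescence. Readout = decrease in reporter signal.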
Coupling enz = qHTS Assay for Inhibitors of Fructose-1,6-bisphosphate Aldolase from Giardia Lamblia: Coupling assay counterscreen; coupling enzyme system counterscreen, AmpLite Red fluorescence; activity change, negative = inhibition, % at 58.2 µM, hits read low; hit rate 0.67% among 290,000; AID 2472, 2010; in the data active means activity change below about -30%
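Compounds tested against the coupling enzymes alone at 57.5 uM final; readout was AmpLite Red fluorescence (525/598 nm) after 20 min at RT.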
Giardia kill = Small Molecules that selectively kill Giardia lamblia: qHTS. Giardia lamblia trophozoite viability. activity change, % at 7.66 µM, hits read low. hit rate 0.15% among 340,000. AID 540267, 2011; in the data active means activity change below about -80%; inconclusive means between about -30% and that limit;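 further: parasites exposed to compound for two days anaerobically before the ATP read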
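Media and compound were dispensed first, then trophozoites at 100 cells/well; plates sat 48 hrs at 37 deg C without oxygen before ATP luminescence reagent was added and read after 15-30 min at room temperature.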
Sfp PPTase inh = qHTS Assay for Inhibitors of Bacillus subtilis Sfp phosphopantetheinyl transferase (PPTase); hit rate 3.5% among 310,000; Biochemical Sfp PPTase activity, qHTS; Potency, µM, without a hit: largest response in the series, negative = inhibition, hits mostly inhibitors; 4'-phosphopantetheinyl transferase ffp (Bacillus subtilis), Q9F4F7; AID 1490, 2009;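 further: the enzyme is Sfp with the accession as filed and its product quenches rhodamine fluorescence; potency means the concentration at half of the fitted maximal effect; 0% = enzyme reaction without inhibitor and -100% = no enzyme wells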
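Sfp 15 nM + cpd, 15 min RT; start w/ rhodamine-CoA 5 uM, BHQ-2-YbbR 12.5 uM (final); 50 mM Hepes pH 7.6, 10 mM MgCl2, 0.01% NP-40, 0.01% BSA; read 525/598 nm at 0 and 30 min.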
The depositor's hits bear a star; ? = inconclusive; / = no result shown. Most compounds without a hit are left out; they make up all but 5.5% or so of the library. Unless noted, the call rests on the fitted dose curve; in most records, active means well fitted curve in the direction sought with a large enough effect; inconclusive means small, poorly fitted or top-dose-only effect, or another doubt; inactive means no such curve, though single readings can be large; an effect the other way counts as inactive or inconclusive. Unless noted, on the % scale 0 is the no-effect control and ±100 the full control effect.

SMILES	ELG1 repair inh	Coupling enz	Giardia kill	Sfp PPTase inh
CCOC(=O)[C@@H]1[C@H]2COc3ccccc3[C@@H]2N2C(=O)N(c3ccccc3)C(=O)[C@]12C	-3.9%	4.8	-6.8	15.1%
Cc1ccc(/C([O-])=C(/C(=S)NCc2ccco2)[n+]2ccccc2)cc1	-12.3%	-13.1	/	?
CCCCN(CC)CCNC(=O)Cn1cc2c(n1)-c1c(oc(C(=O)N3CCCC3)c1C)CC2	9.3%	-31.0*	6.2	-0.5%
O=C(NCC(c1cccnc1)N1CCN(c2ccccc2F)CC1)OCc1ccccc1 (configuration not stated)	23.1µM*	1.0	-5.1	9.4%
CN(C)CCNC(C(=O)Nc1cccc(C(F)(F)F)c1)c1ccccc1 (configuration not stated)	1.3%	2.8	?	15.8µM*
O=C(NC1CCN(C(=O)NCc2ccccc2)CC1)c1cccc(F)c1	-0.2%	1.6	-19.8	12.4%
CC(C)NC(=O)CC1Nc2c3ccccc3nc(=S)n2C1=O (configuration not stated)	5.8%	-35.1*	22.2	?
COCCOC(=O)c1c(C)nc(SCC(=O)Nc2ccc(OC)cc2)c(C#N)c1-c1ccco1	23.1µM*	2.7	-12.5	-6.7%
CCS(=O)(=O)n1nc(-c2ccc(Cl)cc2)nc1SC	?	-2.1	-9.7	56.2µM*
Cc1ccc(/C=[N+](\[O-])c2ccc(N(C)C)cc2)c2nsnc12	?	-41.3*	7.0	-65.2%
Brc1ccc(C2=CC(c3cccs3)n3ncnc3N2)cc1 (configuration not stated)	?	1.2	1.2	79.4µM*
COCCCN1C(=O)C2C(C(=O)Nc3cc(C)cc(C)c3)C3C=CC2(O3)C1C(=O)NC1CCCCC1 (configuration not stated)	8.4%	3.4	-8.2	39.8µM*
CCOc1ccc(N2C(=O)CC(NCC#N)C2=O)cc1 (configuration not stated)	5.9%	0.0	-4.2	56.2µM*
CC(c1ccon1)N(C)C(=O)c1ccc2nc(Cc3cccc(Cl)c3)oc2c1 (configuration not stated)	0.8%	/	6.5	1.6%
CCOc1ccc2noc3c2c1C(=O)c1ccccc1-3	?	-45.5*	22.8	?
CC(=O)Nc1sc(C)c(C)c1C(=O)OCC(=O)Nc1cccc(C)c1	?	/	-2.1	/
CC(=O)NC12CC3CC(C1)CC(C(=O)Oc1ccc(N(C)S(=O)(=O)c4cc(C)ccc4C)cc1)(C3)C2	-4.0%	/	-2.0	/
CC(=O)Nc1ccc(Nc2cc(C)c3ccccc3n2)cc1	1.7%	-2.2	-8.2	1.2%
CNC(=S)N1CCn2cccc2C1c1ccc(F)cc1 (configuration not stated)	14.2%	-3.7	-17.2	56.2µM*
Cc1c(C(=O)OCc2nnc(-c3ccccc3)o2)oc2ccccc12	-5.9%	/	-14.7	/
Cc1cccc(C(=O)OCC(=O)Nc2c(C)n(C)n(-c3ccccc3)c2=O)c1	10.4%	/	0.0	/
CCCCn1c(NS(=O)(=O)c2ccccc2)c(S(=O)(=O)c2ccc(C)cc2)c2nc3ccccc3nc21	18.4µM*	-31.6*	-16.0	-2.7%
COc1ccc2c(c1)Cc1sc(NC(=O)c3ccccc3)nc1-2	?	-35.7*	14.6	50.1µM*
CO	/	/	/	15.7%
CCOC(=O)c1nc(Nc2ccccc2C)c2ccccc2n1	-5.4%	-0.2	-18.7	7.5%
SMILES	ELG1 repair inh	Coupling enz	Giardia kill	Sfp PPTase inh
CS(=O)(=O)N1CCC2(CC1)CN(C(=O)Nc1ccccc1)C2	/	-0.6	/	13.8%
C=CC[C@H](CC(=O)N(CCO)Cc1ccccc1)C(=O)N[C@@H](COC(=O)[C@@H](CC=C)Cc1ccc(F)cc1)Cc1c[nH]c2ccccc12	20.6µM*	/	2.5	/
COc1ccc2ccc3c(c2c1)N=CC1(O3)N(C)c2ccccc2C1(C)C (configuration not stated)	10.9%	1.6	5.5	-3.7%
CCC(C)c1ccccc1NC(=O)C(C)N(C)Cc1cccc(OC)c1 (configuration not stated)	?	-1.2	18.7	50.1µM*
Cc1ccc(S(=O)(=O)NCC(=O)N/N=C/c2ccc(Cl)cc2Cl)cc1	-5.3%	1.4	5.5	44.7µM*
O=C1N[C@H](Cc2ccccc2)COC(=O)[C@@H](Cc2ccc(F)cc2)CC/C=C/C[C@H]1CC(=O)N(CCO)Cc1ccccc1	20.6µM*	/	1.4	/
C=CCOc1ccc(/C=C/C(=O)N2CCCN(S(=O)(=O)c3c(C)noc3C)CC2)cc1	?	/	9.7	/
